We go through 15 compounds from PubChem BioAssay (NCATS).

Inconclusive results are not listed. Active and inactive are the calls of the source. Unless noted, no rule for the calls is given here.

Assay [1] in a line: qHTS profiling for inhibitors of Plasmodium falciparum (3D7) proliferation (AID 743322).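 Also: infected erythrocytes exposed to compound for 72 h before lysis; 100% = DMSO vehicle wells and 0% = 0.29 µM artemisinin.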 The note with it: P. falciparum 3D7 proliferation; at 28.7 µM (top of the series). The gist of the method:
(§1)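 Parasite DNA was quantified by SYBR Green I fluorescence (ex 485, em 535 nm) after overnight lysis in saponin/Triton buffer at room temperature. Cultures at 0.3% parasitemia and 2.5% hematocrit were first exposed to compound for 72 h at 37 C; signals were normalised to artemisinin (0.29 uM) and vehicle wells.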
(In general: In qHTS, concentration-response curves come from the screen itself.)

A short description of assay [2]: qHTS profiling for inhibitors of Plasmodium falciparum (DD2) proliferation (AID 743323). The conditions noted are these: lower = more inhibition; at 28.7 µM (top of the series). The gist of the method: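 1536-well qHTS; infected RBCs 0.3% parasitemia/2.5% Hct final; cpd 72 h 37 C 5% CO2; lysis buffer + SYBR Green I, o/n RT dark; FI 485/535; norm. to 0.29 uM artemisinin and DMSO, plate-stack corrected.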

Assay [3] can be described thus: qHTS profiling for inhibitors of Plasmodium falciparum (HB3) proliferation (AID 743324; active = well fitted curve in the direction sought with a large enough effect; an effect the other way counts as inactive or inconclusive;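 also: 100% = DMSO vehicle wells and 0% = artemisinin-treated control wells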). The note with it: Plasmodium falciparum HB3 blood-stage proliferation; at 28.7 µM (top of the series). The gist of the method:
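SYBR Green fluorescence (485 ex/535 em) of lysed cultures, incubated overnight at room temperature in the dark, quantifies parasite DNA. Infected erythrocytes at 0.3% parasitemia and 2.5% hematocrit were exposed 72 h; values normalized to DMSO and 0.29 uM artemisinin controls.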

Assay [4] is described as follows: qHTS Assay for Identifying Gametocytocidal Compounds (AID 743244; active = well fitted curve in the direction sought with a large enough effect; an effect the other way counts as inactive or inconclusive;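 also: % is scaled to controls: 0 for no effect and ±100 for the full control effect; actives lower the fluorescent signal which means gametocytes are killed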). The conditions noted are these: P. falciparum 3D7 stage III-V gametocytes, alamarBlue, 72 h; stronger effect = lower value. The gist of the method: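 P. falciparum 3D7 stage III–V gametocytes (20,000 cells/well) were exposed to compounds for 72 h at 37 °C, 5% CO2. AlamarBlue was then added for 24 h; decreased resorufin fluorescence (Ex 525/Em 598 nm) indicated loss of viability.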

The nature of assay [5]: qHTS profiling of the MIPE4 collection as inhibitors of Plasmodium falciparum (3D7) proliferation (AID 743344).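 Also: scaled between DMSO vehicle wells and 0.29 µM artemisinin as full inhibition.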 The note with it: P. falciparum 3D7 in erythrocytes, SYBR Green DNA fluorescence, 72 h; at 28.5 µM (top of the series). The gist of the method:
as §1

The nature of assay [6]: qHTS profiling of the MIPE4 collection as inhibitors of Plasmodium falciparum (DD2) proliferation (AID 743345). The conditions noted are these: P. falciparum Dd2 in erythrocytes, SYBR Green DNA, 72 h; at 28.5 µM (top of the series). Put shortly:
as §1

Assay [7] in a line: qHTS profiling of the MIPE4 collection as inhibitors of Plasmodium falciparum (DD2) proliferation (Rep 2) (AID 743346). The conditions noted are these: P. falciparum Dd2 in erythrocytes, SYBR Green DNA, 72 h; at 28.5 µM (top of the series). Put shortly:
as §1

Turning to `CS(=O)(=O)c1ccc(-c2cnc(N)c(-c3ccc(C(F)(F)F)nc3)c2)cc1`, in assay [1], the remaining parasite growth % (stronger effect = lower value) was found to be 2.16%. Further, the activity, percent of control in assay [2] turned out to be 8.27%. Also, the remaining proliferation (% of control), lower = more inhibition in assay [3] worked out at 4.13%.

Turning to `O=C([C@H](Cc1ccc(O[S+](=O)([O-])c2cccc3cccnc23)cc1)N[S+](=O)([O-])c1cccc2cnccc12)N1CCN(c2ccccc2)CC1`, the remaining parasite growth % (stronger effect = lower value) in assay [1] was -0.402%. Besides, in assay [2], the activity, percent of control amounted to 1.4%. The remaining proliferation (% of control), lower = more inhibition in assay [3] turned out to be 0.212%.

Take `C/C=C/C1=C(C(=O)O)N2C(=O)[C@@H](NC(=O)[C@H](N)c3ccc(O)cc3)[C@H]2SC1`: the max response in assay [4] was 9.08% (inactive).

On to `NC[C@@H]1O[C@H](O[C@H]2[C@@H](O)[C@H](O[C@@H]3[C@@H](O)[C@H](N)C[C@H](N)[C@H]3O[C@H]3O[C@H](CN)[C@@H](O)[C@H](O)[C@H]3N)O[C@@H]2CO)[C@H](N)[C@@H](O)[C@@H]1O`, for which, in assay [4], the max response is -12% (inactive).

As to `O=C([C@H](Cc1ccc(O[S+](=O)([O-])c2cccnc2)cc1)N[S+](=O)([O-])c1cccnc1)N1CCN(c2ccccc2)CC1`, in assay [1], the remaining parasite growth % (stronger effect = lower value) is 15.8%. Also, in assay [2], the activity, percent of control worked out at 16.7%. Moreover, the remaining proliferation (% of control), lower = more inhibition in assay [3] worked out at 3.22%.

For `CC(C)(C)OC(=O)N[C@@H](Cc1ccc(O[S+](=O)([O-])c2cccc3cccnc23)cc1)C(=O)N1CCN(c2ccccc2)CC1`, the remaining parasite growth % (stronger effect = lower value) in assay [1] is -0.907%. Also, in assay [2], the activity, percent of control is -0.148%. The remaining proliferation (% of control), lower = more inhibition in assay [3] was -0.0202%.

Consider `C[C@H]1Cc2c([nH]c3cc(Cl)c(F)cc23)[C@@]2(N1)C(=O)Nc1ccc(Cl)cc12`, for which the remaining parasite growth % (stronger effect = lower value) in assay [1] is -1.02%. Further, the activity, percent of control in assay [2] is -0.226%. Besides, the remaining proliferation (% of control), lower = more inhibition in assay [3] stood at 0.369%. The compound also had a parasite growth, % of DMSO control in assay [5] of 5.02%. In assay [6], this compound had a parasite growth remaining, % of DMSO control (lower = more inhibition) of 6.27%. The parasite growth, % of control (lower = inhibition) in assay [7] came out at 33.6%.

For the compound `CCCCC(F)(F)[C@@]1(O)CC[C@H]2[C@@H](CC(=O)[C@@H]2CCCCCCC(=O)O)O1`, the max response in assay [4] is 2.98% (inactive).

Take `O=C(OCc1ccccc1)N1CCN(C(=O)[C@H](Cc2ccc(O[S+](=O)([O-])c3cccc4cnccc34)cc2)N[S+](=O)([O-])c2cccc3cnccc23)CC1`: in assay [1], the remaining parasite growth % (stronger effect = lower value) was -0.959%. In addition, in assay [2], the activity, percent of control amounted to 0.261%. Besides, the remaining proliferation (% of control), lower = more inhibition in assay [3] is -0.068%.

In the case of `N[C@H]1CN(c2c(F)cc3c(=O)c(C(=O)O)cn(C4C[C@H]4F)c3c2Cl)CC12CC2` (stereo not given in full), the max response in assay [4] was -6.9% (inactive).

For the compound `O=C([C@H](Cc1ccc(O[S+](=O)([O-])c2cccc3cnccc23)cc1)N[S+](=O)([O-])c1cccnc1)N1CCN(c2ccccc2)CC1`, the remaining parasite growth % (stronger effect = lower value) in assay [1] was -1.25%. For the same compound, the activity, percent of control in assay [2] came to 0.979%. Moreover, the remaining proliferation (% of control), lower = more inhibition in assay [3] is -0.812%.

With `C[C@H]1C[C@H]2C3CCC4=CC(=O)C=C[C@@]4(C)[C@@]3(Cl)[C@@H](O)CC2(C)[C@@]1(OC(=O)c1ccco1)C(=O)CCl` (stereo not given in full), the parasite growth, % of DMSO control in assay [5] is 5.13%. In assay [6], this compound came in with a parasite growth remaining, % of DMSO control (lower = more inhibition) of 6.79%. Besides, the parasite growth, % of control (lower = inhibition) in assay [7] came to 16.7%.

With `O=C([C@H](Cc1ccc(OS(=O)(=O)c2ccccn2)cc1)NS(=O)(=O)c1ccccn1)N1CCN(c2ccccc2)CC1`, the remaining parasite growth % (stronger effect = lower value) in assay [1] was found to be 49.4%. In addition, in assay [2], the activity, percent of control was determined as 24.7%. Besides, in assay [3], the remaining proliferation (% of control), lower = more inhibition was 18.6%.

Regarding `CO[C@H]1C=CO[C@@]2(C)Oc3c(C)c(O)c4c(O)c(c(C=NN5CCN(C)CC5)c(O)c4c3C2=O)NC(=O)C(C)=CC=CC(C)[C@H](O)[C@@H](C)[C@@H](O)[C@@H](C)[C@@H](OC(C)=O)[C@H]1C` (stereo not given in full), in assay [5], the parasite growth, % of DMSO control was determined as 4.07%. In assay [6], this compound yielded a parasite growth remaining, % of DMSO control (lower = more inhibition) of 6.12%. Also, in assay [7], the parasite growth, % of control (lower = inhibition) worked out at 8.95%.

Consider `CC(C)=CCCC(C)=CCNCCNC1C2CC3CC(C2)CC1C3` (stereo not given), for which, in assay [5], the parasite growth, % of DMSO control was found to be 4.83%. In assay [6], the parasite growth remaining, % of DMSO control (lower = more inhibition) came to 6.17%. This compound also had a parasite growth, % of control (lower = inhibition) in assay [7] of 13.8%.
